# Measurements from the supplement of paper PMC4466140.
# Biological target: AgAbp1
# Experiment: SPOT peptide array binding signal intensity (averaged, normalized) (arbitrary units (background-subtracted, floor 0; scale differs between SH3 domains)); higher = stronger binding of the SH3 domain to the peptide
# Summary of the method: (§1)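 Binding signal is given in arbitrary units that differ between domains and is the normalized, background-subtracted spot intensity averaged across replicates. Each GST-SH3 fusion from one of four yeast species was made in E. coli BL21(DE3), purified on glutathione Sepharose and incubated at 10 μg/ml overnight at 4°C on cellulose-bound synthetic 15-mer peptides in which cysteines were replaced by serines. Detection used anti-GST antibody, an HRP anti-mouse secondary and luminol, followed by imaging and Genespotter quantification.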
row,Binder,SPOT peptide array binding signal intensity
1,KDKSRPPRPPPKPLH,917

# Biological target: AgBbc1
# Experiment: as above
# Summary of the method: as §1
row,Binder,SPOT peptide array binding signal intensity
1,KDKSRPPRPPPKPLH,282

# Biological target: AgBem1-D1
# Experiment: as above
# Summary of the method: as §1
row,Binder,SPOT peptide array binding signal intensity
1,KDKSRPPRPPPKPLH,30

# Biological target: AgBzz1-D1
# Experiment: as above
# Summary of the method: as §1
row,Binder,SPOT peptide array binding signal intensity
1,KDKSRPPRPPPKPLH,257

# Biological target: AgBzz1-D2
# Experiment: as above
# Summary of the method: as §1
row,Binder,SPOT peptide array binding signal intensity
1,KDKSRPPRPPPKPLH,119

# Biological target: AgCyk3
# Experiment: as above
# Summary of the method: as §1
row,Binder,SPOT peptide array binding signal intensity
1,KDKSRPPRPPPKPLH,≤ 0

# Biological target: AgFus1
# Experiment: as above
# Summary of the method: as §1
row,Binder,SPOT peptide array binding signal intensity
1,KDKSRPPRPPPKPLH,≤ 0

# Biological target: AgHof1
# Experiment: as above
# Summary of the method: as §1
row,Binder,SPOT peptide array binding signal intensity
1,KDKSRPPRPPPKPLH,55.8

# Biological target: AgHse1
# Experiment: as above
# Summary of the method: as §1
row,Binder,SPOT peptide array binding signal intensity
1,KDKSRPPRPPPKPLH,27

# Biological target: AgLsb1
# Experiment: as above
# Summary of the method: as §1
row,Binder,SPOT peptide array binding signal intensity
1,KDKSRPPRPPPKPLH,7.5

# Biological target: AgLsb4
# Experiment: as above
# Summary of the method: as §1
row,Binder,SPOT peptide array binding signal intensity
1,KDKSRPPRPPPKPLH,11.5

# Biological target: AgMyo5
# Experiment: as above
# Summary of the method: as §1
row,Binder,SPOT peptide array binding signal intensity
1,KDKSRPPRPPPKPLH,≤ 0

# Biological target: AgNbp2
# Experiment: as above
# Summary of the method: as §1
row,Binder,SPOT peptide array binding signal intensity
1,KDKSRPPRPPPKPLH,138

# Biological target: AgRvs167
# Experiment: as above
# Summary of the method: as §1
row,Binder,SPOT peptide array binding signal intensity
1,KDKSRPPRPPPKPLH,1.33

# Biological target: AgSho1
# Experiment: as above
# Summary of the method: as §1
row,Binder,SPOT peptide array binding signal intensity
1,KDKSRPPRPPPKPLH,71.5

# Biological target: AgSla1-D1-D2
# Experiment: as above
# Summary of the method: as §1
row,Binder,SPOT peptide array binding signal intensity
1,KDKSRPPRPPPKPLH,≤ 0

# Biological target: AgSla1-D3
# Experiment: as above
# Summary of the method: as §1
row,Binder,SPOT peptide array binding signal intensity
1,KDKSRPPRPPPKPLH,7.5

# Biological target: CaAbp1-D1
# Experiment: as above
# Summary of the method: as §1
row,Binder,SPOT peptide array binding signal intensity
1,KDKSRPPRPPPKPLH,298

# Biological target: CaAbp1-D2
# Experiment: as above
# Summary of the method: as §1
row,Binder,SPOT peptide array binding signal intensity
1,KDKSRPPRPPPKPLH,780

# Biological target: CaBbc1
# Experiment: as above
# Summary of the method: as §1
row,Binder,SPOT peptide array binding signal intensity
1,KDKSRPPRPPPKPLH,240

# Biological target: CaBem1-D1
# Experiment: as above
# Summary of the method: as §1
row,Binder,SPOT peptide array binding signal intensity
1,KDKSRPPRPPPKPLH,382

# Biological target: CaBzz1-D1
# Experiment: as above
# Summary of the method: as §1
row,Binder,SPOT peptide array binding signal intensity
1,KDKSRPPRPPPKPLH,3930

# Biological target: CaBzz1-D2
# Experiment: as above
# Summary of the method: as §1
row,Binder,SPOT peptide array binding signal intensity
1,KDKSRPPRPPPKPLH,748

# Biological target: CaCyk3
# Experiment: as above
# Summary of the method: as §1
row,Binder,SPOT peptide array binding signal intensity
1,KDKSRPPRPPPKPLH,23.5

# Biological target: CaFus1
# Experiment: as above
# Summary of the method: as §1
row,Binder,SPOT peptide array binding signal intensity
1,KDKSRPPRPPPKPLH,≤ 0

# Biological target: CaHof1
# Experiment: as above
# Summary of the method: as §1
row,Binder,SPOT peptide array binding signal intensity
1,KDKSRPPRPPPKPLH,≤ 0

# Biological target: CaHse1
# Experiment: as above
# Summary of the method: as §1
row,Binder,SPOT peptide array binding signal intensity
1,KDKSRPPRPPPKPLH,67

# Biological target: CaLsb1
# Experiment: as above
# Summary of the method: as §1
row,Binder,SPOT peptide array binding signal intensity
1,KDKSRPPRPPPKPLH,0.5

# Biological target: CaLsb4
# Experiment: as above
# Summary of the method: as §1
row,Binder,SPOT peptide array binding signal intensity
1,KDKSRPPRPPPKPLH,158

# Biological target: CaMyo5
# Experiment: as above
# Summary of the method: as §1
row,Binder,SPOT peptide array binding signal intensity
1,KDKSRPPRPPPKPLH,≤ 0

# Biological target: CaNbp2
# Experiment: as above
# Summary of the method: as §1
row,Binder,SPOT peptide array binding signal intensity
1,KDKSRPPRPPPKPLH,88.5

# Biological target: CaRvs167
# Experiment: as above
# Summary of the method: as §1
row,Binder,SPOT peptide array binding signal intensity
1,KDKSRPPRPPPKPLH,8.67

# Biological target: CaRvs167-3
# Experiment: as above
# Summary of the method: as §1
row,Binder,SPOT peptide array binding signal intensity
1,KDKSRPPRPPPKPLH,0.5

# Biological target: CaSho1
# Experiment: as above
# Summary of the method: as §1
row,Binder,SPOT peptide array binding signal intensity
1,KDKSRPPRPPPKPLH,≤ 0

# Biological target: CaSla1-D1-D2
# Experiment: as above
# Summary of the method: as §1
row,Binder,SPOT peptide array binding signal intensity
1,KDKSRPPRPPPKPLH,602

# Biological target: CaSla1-D3
# Experiment: as above
# Summary of the method: as §1
row,Binder,SPOT peptide array binding signal intensity
1,KDKSRPPRPPPKPLH,21.5

# Biological target: ScAbp1
# Experiment: as above
# Summary of the method: as §1
row,Binder,SPOT peptide array binding signal intensity
1,KDKSRPPRPPPKPLH,670

# Biological target: ScBbc1
# Experiment: as above
# Summary of the method: as §1
row,Binder,SPOT peptide array binding signal intensity
1,KDKSRPPRPPPKPLH,8.5

# Biological target: ScBem1-D1
# Experiment: as above
# Summary of the method: as §1
row,Binder,SPOT peptide array binding signal intensity
1,KDKSRPPRPPPKPLH,≤ 0

# Biological target: ScBzz1-D1
# Experiment: as above
# Summary of the method: as §1
row,Binder,SPOT peptide array binding signal intensity
1,KDKSRPPRPPPKPLH,123

# Biological target: ScBzz1-D2
# Experiment: as above
# Summary of the method: as §1
row,Binder,SPOT peptide array binding signal intensity
1,KDKSRPPRPPPKPLH,≤ 0

# Biological target: ScCyk3
# Experiment: as above
# Summary of the method: as §1
row,Binder,SPOT peptide array binding signal intensity
1,KDKSRPPRPPPKPLH,≤ 0

# Biological target: ScFus1
# Experiment: as above
# Summary of the method: as §1
row,Binder,SPOT peptide array binding signal intensity
1,KDKSRPPRPPPKPLH,≤ 0

# Biological target: ScHof1
# Experiment: as above
# Summary of the method: as §1
row,Binder,SPOT peptide array binding signal intensity
1,KDKSRPPRPPPKPLH,≤ 0

# Biological target: ScHse1
# Experiment: as above
# Summary of the method: as §1
row,Binder,SPOT peptide array binding signal intensity
1,KDKSRPPRPPPKPLH,24

# Biological target: ScLsb1
# Experiment: as above
# Summary of the method: as §1
row,Binder,SPOT peptide array binding signal intensity
1,KDKSRPPRPPPKPLH,121

# Biological target: ScLsb2
# Experiment: as above
# Summary of the method: as §1
row,Binder,SPOT peptide array binding signal intensity
1,KDKSRPPRPPPKPLH,1

# Biological target: ScLsb3
# Experiment: as above
# Summary of the method: as §1
row,Binder,SPOT peptide array binding signal intensity
1,KDKSRPPRPPPKPLH,1930

# Biological target: ScLsb4
# Experiment: as above
# Summary of the method: as §1
row,Binder,SPOT peptide array binding signal intensity
1,KDKSRPPRPPPKPLH,15.5

# Biological target: ScMyo3
# Experiment: as above
# Summary of the method: as §1
row,Binder,SPOT peptide array binding signal intensity
1,KDKSRPPRPPPKPLH,29.5

# Biological target: ScMyo5
# Experiment: as above
# Summary of the method: as §1
row,Binder,SPOT peptide array binding signal intensity
1,KDKSRPPRPPPKPLH,49.5

# Biological target: ScNbp2
# Experiment: as above
# Summary of the method: as §1
row,Binder,SPOT peptide array binding signal intensity
1,KDKSRPPRPPPKPLH,305

# Biological target: ScPex13
# Experiment: as above
# Summary of the method: as §1
row,Binder,SPOT peptide array binding signal intensity
1,KDKSRPPRPPPKPLH,103

# Biological target: ScRvs167
# Experiment: as above
# Summary of the method: as §1
row,Binder,SPOT peptide array binding signal intensity
1,KDKSRPPRPPPKPLH,45

# Biological target: ScSho1
# Experiment: as above
# Summary of the method: as §1
row,Binder,SPOT peptide array binding signal intensity
1,KDKSRPPRPPPKPLH,171

# Biological target: ScSla1-D1-D2
# Experiment: as above
# Summary of the method: as §1
row,Binder,SPOT peptide array binding signal intensity
1,KDKSRPPRPPPKPLH,266

# Biological target: ScSla1-D3
# Experiment: as above
# Summary of the method: as §1
row,Binder,SPOT peptide array binding signal intensity
1,KDKSRPPRPPPKPLH,11.5

# Biological target: SpAbp1-D1
# Experiment: as above
# Summary of the method: as §1
row,Binder,SPOT peptide array binding signal intensity
1,KDKSRPPRPPPKPLH,528

# Biological target: SpBbc1
# Experiment: as above
# Summary of the method: as §1
row,Binder,SPOT peptide array binding signal intensity
1,KDKSRPPRPPPKPLH,≤ 0

# Biological target: SpBzz1-D1
# Experiment: as above
# Summary of the method: as §1
row,Binder,SPOT peptide array binding signal intensity
1,KDKSRPPRPPPKPLH,366

# Biological target: SpBzz1-D2
# Experiment: as above
# Summary of the method: as §1
row,Binder,SPOT peptide array binding signal intensity
1,KDKSRPPRPPPKPLH,16.8

# Biological target: SpCyk3
# Experiment: as above
# Summary of the method: as §1
row,Binder,SPOT peptide array binding signal intensity
1,KDKSRPPRPPPKPLH,1

# Biological target: SpHof1
# Experiment: as above
# Summary of the method: as §1
row,Binder,SPOT peptide array binding signal intensity
1,KDKSRPPRPPPKPLH,≤ 0

# Biological target: SpHof1-2
# Experiment: as above
# Summary of the method: as §1
row,Binder,SPOT peptide array binding signal intensity
1,KDKSRPPRPPPKPLH,≤ 0

# Biological target: SpHof1-3
# Experiment: as above
# Summary of the method: as §1
row,Binder,SPOT peptide array binding signal intensity
1,KDKSRPPRPPPKPLH,75.5

# Biological target: SpHse1
# Experiment: as above
# Summary of the method: as §1
row,Binder,SPOT peptide array binding signal intensity
1,KDKSRPPRPPPKPLH,21.5

# Biological target: SpLsb1
# Experiment: as above
# Summary of the method: as §1
row,Binder,SPOT peptide array binding signal intensity
1,KDKSRPPRPPPKPLH,484

# Biological target: SpLsb4
# Experiment: as above
# Summary of the method: as §1
row,Binder,SPOT peptide array binding signal intensity
1,KDKSRPPRPPPKPLH,670

# Biological target: SpMyo1
# Experiment: as above
# Summary of the method: as §1
row,Binder,SPOT peptide array binding signal intensity
1,KDKSRPPRPPPKPLH,277

# Biological target: SpNbp2
# Experiment: as above
# Summary of the method: as §1
row,Binder,SPOT peptide array binding signal intensity
1,KDKSRPPRPPPKPLH,13.5

# Biological target: SpPex13
# Experiment: as above
# Summary of the method: as §1
row,Binder,SPOT peptide array binding signal intensity
1,KDKSRPPRPPPKPLH,≤ 0

# Biological target: SpRvs167
# Experiment: as above
# Summary of the method: as §1
row,Binder,SPOT peptide array binding signal intensity
1,KDKSRPPRPPPKPLH,129

# Biological target: SpSla1-D1-D2
# Experiment: as above
# Summary of the method: as §1
row,Binder,SPOT peptide array binding signal intensity
1,KDKSRPPRPPPKPLH,≤ 0

# Biological target: SpSla1-D3
# Experiment: as above
# Summary of the method: as §1
row,Binder,SPOT peptide array binding signal intensity
1,KDKSRPPRPPPKPLH,3
